Test results as given in PubChem BioAssay.

What was measured:
[1] = test system: Human papillomavirus type 1a protein E7 (residues 44-93); assay: HPV1a E7 fragment binders on microarrays, primary screen, biochemical, small-molecule microarray, residues 44-93, 635 nm fluorescence (AID 1108); details: small-molecule microarray binding, fluorescence 635 nm; higher = more signal;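 also: E7 fragment applied at 1 µg/mL in TBST for 1 h at 4 C; score combines spot fluorescence with its signal to noise ratio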
[2] = modulators of HCV replicon luciferase signal, primary screen, HCV replication inhibitor project, Huh7 cells, luciferase reporter (AID 1109); details: 48 h, higher = more signal;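 also: huh7 hepatoma cells harbouring a luciferase neomycin HCV replicon reporter; luciferase luminescence as measure of HCV replicon replication; test concentration not given here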
[3] = molecular target: Left-right determination factor 2 (Homo sapiens) (UniProt O00292); assay: LEFTY2 binders on small-molecule microarrays, primary screen, biochemical, small-molecule microarray, 635 nm fluorescence scan (AID 1110); details: LEFTY2 binding, higher = more signal
[4] = molecular target: Calmodulin-1 (Homo sapiens) (UniProt P0DP23); assay: CALM1 binders on microarrays, EGTA buffer, profiling panel, biochemical, small-molecule microarray, Cy5-labelled CALM1 (AID 1111); details: Cy5-CALM1 binding fluorescence, higher = more signal;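 also: labelled calmodulin applied in Tris saline Tween buffer holding calcium plus EGTA and DTT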
[5] = molecular target: Calmodulin-1 (Homo sapiens) (UniProt P0DP23); assay: calcium-bound CALM1 binders on microarrays, profiling panel, artefact control for SMM control-protein annotation, biochemical, small-molecule microarray, Cy5-labelled CALM1, plus calcium (AID 1112); details: Cy5-CALM1 binding fluorescence, higher = more signal;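 also: score merges spot fluorescence with signal to noise from triplicate slides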
[6] = small-molecule microarray binders of probe aWnt5a, primary screen, biochemical, biotinylated probe, 635/667 nm fluorescence (AID 1113); details: higher = more signal;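 also: score merges 667 nm fluorescence intensity with signal-to-noise per printed feature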
[7] = small-molecule microarray binders of probe aShh, primary screen, biochemical, biotinylated probe, 635/667 nm fluorescence (AID 1114); details: higher = more signal;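 also: probe is biotin-labelled aShh protein from a stem cell growth factor screen; measures binding of labelled protein to compounds printed on the slide; score merges feature fluorescence at 667 nm with signal-to-noise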
[8] = small-molecule microarray binders of probe aNog, primary screen, biochemical, biotinylated probe, 635/667 nm fluorescence (AID 1115); details: higher = more signal;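 also: probe is biotinylated aNog protein used at 0.15 µg/mL for 1 h at 4 C; z-score combines 667 nm fluorescence of each spot with its signal to noise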
[9] = molecular target: Torsin-1A-interacting protein 1 (Homo sapiens) (UniProt Q5JTV8); assay: LAP1 binders from COS7 cell lysate, primary screen, small-molecule microarray, 635/667 nm fluorescence (AID 1116); details: COS7-hLAP1 lysate binding, 635 nm fluorescence, higher = more signal
[10] = molecular target: Alpha-bungarotoxin (Bungarus multicinctus) (UniProt P60615); assay: alpha-bungarotoxin binders on microarray, profiling panel, artefact control for SMM control protein annotation, biochemical, small-molecule microarray, Alexa647 label, 635/667 nm fluorescence (AID 1117); details: alpha-BTX-A647 binding fluorescence, higher = more signal
Sequence of Alpha-bungarotoxin (Bungarus multicinctus) (P60615 whole entry, looked up): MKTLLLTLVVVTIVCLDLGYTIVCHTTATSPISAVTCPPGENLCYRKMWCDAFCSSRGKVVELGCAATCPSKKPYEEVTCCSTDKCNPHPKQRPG

Sequence of Torsin-1A-interacting protein 1 (Homo sapiens) (Q5JTV8 whole entry, looked up): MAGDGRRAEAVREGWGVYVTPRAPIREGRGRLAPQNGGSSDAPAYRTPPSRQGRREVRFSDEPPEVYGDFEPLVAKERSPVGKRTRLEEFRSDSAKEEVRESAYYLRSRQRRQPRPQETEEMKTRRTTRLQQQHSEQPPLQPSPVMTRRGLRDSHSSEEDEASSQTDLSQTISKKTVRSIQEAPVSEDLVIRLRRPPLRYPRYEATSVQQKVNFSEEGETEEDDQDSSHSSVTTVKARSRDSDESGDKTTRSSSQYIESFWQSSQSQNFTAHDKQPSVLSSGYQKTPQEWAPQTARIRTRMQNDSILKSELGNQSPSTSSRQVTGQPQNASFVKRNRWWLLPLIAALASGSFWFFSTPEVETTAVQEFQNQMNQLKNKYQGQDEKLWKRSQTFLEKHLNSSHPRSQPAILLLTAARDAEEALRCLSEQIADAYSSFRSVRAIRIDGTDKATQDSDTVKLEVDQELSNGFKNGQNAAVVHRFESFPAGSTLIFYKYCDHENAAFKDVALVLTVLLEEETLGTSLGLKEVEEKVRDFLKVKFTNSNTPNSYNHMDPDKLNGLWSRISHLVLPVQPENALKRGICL
Sequence of Left-right determination factor 2 (Homo sapiens) (O00292 whole entry, looked up): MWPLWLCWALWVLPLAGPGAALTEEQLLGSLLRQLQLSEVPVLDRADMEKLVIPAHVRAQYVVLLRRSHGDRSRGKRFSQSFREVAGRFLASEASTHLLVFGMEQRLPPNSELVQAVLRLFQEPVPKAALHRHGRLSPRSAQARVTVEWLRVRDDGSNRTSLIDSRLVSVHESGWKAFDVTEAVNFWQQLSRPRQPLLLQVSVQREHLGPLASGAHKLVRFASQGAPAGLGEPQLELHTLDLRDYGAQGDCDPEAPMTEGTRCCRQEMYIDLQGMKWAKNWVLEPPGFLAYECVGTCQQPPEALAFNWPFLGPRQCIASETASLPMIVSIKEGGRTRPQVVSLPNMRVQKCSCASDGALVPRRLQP

SMILES | composite z-score [1] | z-score [2] | composite z-score [3] | composite z-score [4] | composite z-score [5] | composite z-score [6] | composite z-score [7] | composite z-score [8] | composite z-score [9] | composite z-score [10]
COC(=O)[C@@]1(Cc2ccccc2)[C@H]2c3cc(C(=O)N4CCCC4)n(C[C@H](O)CO)c3C[C@H]2CN1C(=O)c1ccccc1 | 0.391 | -0.925 | -0.43 | 2.06 | 0.142 | -0.124 | -0.316 | -0.107 | 2.96 | -0.187
CCOC(=O)C[C@H]1[C@H](OC(=O)Cc2ccc3c(c2)OCO3)[C@@H](NC(=O)Cc2ccc(OC)cc2)c2cc(OCCCO)ccc2N1C(=O)c1ccccc1 | 0.142 | -1.72 | 0.609 | 0.0314 | -0.551 | -0.154 | 0.233 | 0.588 | 0.569 | 0.997
C=CC[C@H](OC(=O)Nc1ccc(OC)cc1)c1ccc(O)c2ccccc12 | 1.07 | -3.63 | 0.848 | 0.107 | -0.636 | 0.0511 | 0.0469 | 0.241 | 0.505 | 1.78
CC1CC/C=C\[C@H]2OC34C=CCN(C(C)C)C(=O)[C@H]3N(CCCCCO)C(=O)[C@@H]4C2C(=O)O1 (stereo not given in full) | -0.806 | 0.205 | -2.15 | -0.329 | 0.446 | -0.178 | -0.206 | 0.179 | -0.753 | -1.36
COCCOC(=O)N1C(=O)[C@@]2(c3cc(C#CCC(C(=O)OC)C(=O)OC)ccc31)[C@H](c1ccc(OCCO)cc1)N1[C@H](c3ccccc3)[C@H](c3ccccc3)OC(=O)[C@H]1[C@@H]2C(=O)N1CCN(c2ncccn2)CC1 | 1.17 | -1.46 | 0.603 | 1.41 | 0.377 | -0.0236 | 0.184 | 0.363 | 1.33 | 1.85
COc1ccc(C(O)C2C=CC3C(=O)N(c4ccccc4)C(=O)C3N2Nc2ccccc2)cc1OCc1ccccc1 (stereo not given) | 1.48 | -0.412 | 0.0977 | 0.552 | 0.734 | 0.165 | 0.123 | 1.26 | 0.618 | 1.4
CC(C)CN1C(=O)[C@@]2(Cc3ccccc31)c1ccccc1C(=O)N(Cc1ccccc1C(F)(F)F)[C@H]2c1ccc(CO)cc1 | -1.57 | 0.186 | -0.584 | -0.566 | -0.815 | -0.2 | -0.138 | -0.303 | -1.07 | 0.14
C=C[C@@H](COC(C)=O)NS(=O)(=O)c1ccc(Br)cc1 | 0.487 | -0.178 | 0.219 | -0.271 | -0.144 | -0.0478 | -0.0643 | -0.538 | -0.0651 | 0.225
CC(C)(C)OC(=O)CC[C@]1(C(=O)NCCN2CCOCC2)N=C(c2ccc(OCCCO)cc2)O[C@H]1c1ccccc1 | 1.18 | 0.0186 | -0.103 | 1.78 | 0.598 | -0.0203 | -0.153 | 0.593 | -0.299 | 1.57
CC(C)C(=C=CC[C@@H](O)c1ccccc1OCCO)C[C@@H](O)COCc1ccccc1 | 0.247 | -1.21 | 0.639 | 0.277 | 0.652 | -0.128 | -0.0769 | 0.583 | 0.573 | -0.345
O=C1O[C@@H](c2ccccc2)[C@@H](c2ccccc2)N2[C@@H](c3ccc(O)cc3)[C@]3(C(=O)Nc4ccccc43)[C@@H](C(=O)Nc3nc4ccccc4s3)[C@H]12 | 1.36 | -2.35 | 0.0034 | 1.28 | -0.596 | 0.0495 | 0.0815 | -0.179 | 0.0579 | 1.32
C=CC[C@]1(C(=O)N(C)C)N=C(c2ccc(OCCCO)cc2)O[C@H]1c1ccccc1N=[N+]=[N-] | 1.4 | -0.277 | -0.406 | 2.27 | 0.116 | 0.0559 | 0.158 | -0.0009 | 0.959 | 2.03
COCCCNC(=O)[C@]1(Cc2ccccc2N=[N+]=[N-])N=C(c2ccc(OCCCO)cc2)O[C@@H]1c1ccccc1N=[N+]=[N-] | 1.43 | -3.31 | -0.282 | 1.72 | 0.785 | 0.14 | 0.0556 | -0.312 | -0.0819 | 0.955
CC[C@@H]1[C@H]2C3C(=O)N(CC)C(=O)C3CC(=O)[C@H]2[C@H](c2ccc(C)cc2)N1S(=O)(=O)c1ccc(C)cc1 (stereo not given in full) | 1.4 | -2.17 | 0.174 | 1.01 | 0.715 | -0.124 | -0.0035 | -0.115 | -0.154 | 0.484
COC(=O)[C@@]1(Cc2ccc(OC)cc2)[C@H]2c3cc(C(=O)N(C)C)n(Cc4nc5ccccc5[nH]4)c3C[C@H]2CN1C(=O)c1ccccc1 | 1.48 | -1.81 | -0.314 | 2.08 | 1.06 | 0.343 | 0.361 | 1.81 | 0.564 | 1.26
O=C1O[C@@H](c2ccccc2)[C@@H](c2ccccc2)N2[C@@H](c3ccc(O)cc3)[C@]3(C(=O)Nc4ccc(C#CCCO)cc43)[C@@H](C(=O)Nc3nc4ccccc4s3)[C@H]12 | 1.23 | -0.0469 | 0.173 | 0.289 | -0.331 | -0.0405 | 0.108 | 0.128 | 1.2 | 1.66
